Assay outcomes from PubChem.
Rows were chosen to be rich in hits. Some 3% of all compounds tested hit in one or more screens of this group.
CRE Fsk mod: Cell signaling CRE-BLA (Fsk stim). CHO CRE-bla reporter (cAMP response element driving beta-lactamase), forskolin EC10, beta-lactamase ratio. Potency, µM (titrated, usually from 38.2 µM), for inactives: top-dose activity change, negative = inhibition, hits mostly activators. 71,000 tested, 2.5% active. AID 662, 2007; active = well fitted activation curve with a large enough effect in the signal ratio, with a control signal flat, not every such curve was filed as active; inconclusive = small, poorly fitted or top-dose-only effect, or effect the other way, or a change in a side signal; the % refers to the signal ratio; note: % of control where 0% means no effect
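AC50 values, positive or negative, reflect shifts in EC10 NKH 477-induced CRE-bla reporter activity in CHO cells. Incubation lasted 3 h at 37 °C before CCF4 substrate (2 h, room temperature) and ratiometric 460/530 nm reading.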
IkB signaling: IkB Signaling; ABC-DLBCL IkBa-CBG/CBR dual luciferase ratio, 4 h; response scale: scaled: untreated 0%, proteasome inhibitor 100%; AID 445, 2006; 110,000 tested, 0.04% active; Potency, µM (doses to about 57.1 µM), for the others: at the highest dose IkBa stabilization activation; active = well fitted curve in the direction sought with a large enough effect in the signal ratio, not every such curve was filed as active; inconclusive = small, poorly fitted or top-dose-only effect, or a change in a side signal; the % refers to the signal ratio;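 note: the direction sought is a rising ratio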
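Luminescence ratio of IκBα-fused green versus native red beetle luciferase in OCI-Ly3 cells, 4 h post-doxycycline with compound; red signal alone, scaled from basal (0%) to zero light (-100%), flagged nonspecific or cytotoxic effects.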
Imprint erasure: qHTS Assay for Compounds that Induce Erasure of Genomic Imprints; mouse ES Peg3-LacZ reporter, beta-gal luminescence, 40 h; Potency, µM (top dose mostly 60.7 µM), for inactives: at the highest dose activity change, positive = activation, most hits filed as activators; 110,000 tested, 0.02% active
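Readout: BetaGlo luminescence (5 min, room temp) for LacZ from the normally silent maternal Peg3 allele in female Peg3LacZ-Neo ES cells. Cells 300/well, 40 h, 37C, 5% CO2. Data normalized per plate to negative controls.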
p53ts 39C tox: qHTS Screen for Compounds that Selectively Target Cancer Cells with p53 Mutations: Cytotoxicity of p53ts Cells at the Nonpermissive Temperature; 130,000 tested, 1.5% active; Potency, µM (series often up to 46.1 µM), for the others: at the highest dose activity change, negative = cell killing, most hits filed as cytotoxic; H1299-p53A138V viability at 39C, ATP luminescence, 24 h; note: % is set by controls: 0 for no effect and ±100 for the full control effect; nearly all actives have a fitted effect of over 55% in size
p53ts 32C kill: qHTS Screen for Compounds that Selectively Target Cancer Cells with p53 Mutations: Cytotoxicity of p53ts Cells at the Permissive Temperature. H1299-p53A138V at 32C, ATP luminescence viability, 24 h. Potency, µM (titrated, usually from 46.1 µM), inactives show at the top dose activity change, negative = cytotoxicity, actives largely listed as cytotoxic. 130,000 tested, 0.93% active;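 note: 0% = DMSO and -100% = full killing by reference compound; nearly all actives have a fitted effect of over 55% in size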
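H1299-p53 A138V cells (temperature-sensitive p53) exposed 24 h to up to 46 uM compound at 32C, where p53 is wild-type in conformation. Viability read as ATP luminescence and normalised to DMSO and 100 uM tamoxifen. AC50 fitted with the Hill equation.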
An asterisk follows results filed as active; ! = a repeat was not active; [ ] = remark or other dose. Unless noted, calls come from the whole dose curve; as a rule, active = well fitted curve in the direction sought with a large enough effect; inconclusive = small, poorly fitted or top-dose-only effect, or another doubt; inactive = no such curve, though single readings can be large; an effect the other way counts as inactive or inconclusive. Potency is the fitted concentration of half-maximal effect.

CCc1ccc(S(=O)(=O)Nc2cccc(-c3ccc(N4CCCCC4)nn3)c2)s1 was read as IkB signaling -2%, Imprint erasure -15%[10.9 µM], p53ts 39C tox 16µM* and p53ts 32C kill 13µM*.
`Cn1c(=N)c(S(=O)(=O)c2ccc(F)cc2)cc2c(=O)n3ccccc3nc21` gave CRE Fsk mod 1.6µM*, IkB signaling 2%, Imprint erasure -3%, p53ts 39C tox 9% and p53ts 32C kill 4%.
For Cc1cc(C)c(Cn2c3ccccc3c3cnn(CC(=O)NCCc4ccccc4)c(=O)c32)c(C)c1 the results were IkB signaling 1%, Imprint erasure -11%[10.9 µM], p53ts 39C tox -26% and p53ts 32C kill 4%.
COc1ccc(Cn2c(SCC(N)=O)nc3c(sc4ccccc43)c2=O)cc1 was read as IkB signaling inconclusive, Imprint erasure 11%[10.9 µM], p53ts 39C tox 13µM* and p53ts 32C kill -9%.
`CCCOCc1cc(CN2CCN(c3cccc(Cl)c3)CC2)c(O)c2ncccc12` gave IkB signaling 25%, Imprint erasure 9%[10.9 µM], p53ts 39C tox 16µM* and p53ts 32C kill -7%.
O=C(Cn1c(SCCOc2ccccc2Cl)nc2ccccc21)N1CCCCC1 was read as IkB signaling 1%, Imprint erasure -24%[10.9 µM], p53ts 39C tox -8% and p53ts 32C kill -6%.
Cc1ccccc1NC(=O)c1sc2nc3c(cc2c1N)CN(Cc1ccccc1)CC3 was read as IkB signaling inconclusive, Imprint erasure -7%[10.9 µM], p53ts 39C tox -17% and p53ts 32C kill 6%.
`CCOc1ccc(C(=O)c2cn(CC(=O)Nc3ccc4c(c3)OCCO4)c3ccc(F)cc3c2=O)cc1` gave IkB signaling -1%, Imprint erasure -11%[10.9 µM], p53ts 39C tox -16% and p53ts 32C kill -3%.
For CCc1ccc(NC(=O)Cn2c(=O)n(CCc3ccccc3)c(=O)c3sc4ccccc4c32)cc1 the results were IkB signaling -1%, Imprint erasure -8%[10.9 µM], p53ts 39C tox -29% and p53ts 32C kill 3%.
For CCCCCCCC/C=C\CCCCCCCC(=O)N[C@@H](CO)Cc1ccc(O)cc1 the results were CRE Fsk mod 1%, IkB signaling inconclusive, Imprint erasure -32%, p53ts 39C tox 32µM* and p53ts 32C kill inconclusive.
For COc1cccc2c1Oc1ncccc1N(c1ccc(C(=O)NCc3cccc(C)c3)s1)C2 the results were IkB signaling inconclusive, Imprint erasure -10%[10.9 µM], p53ts 39C tox -6% and p53ts 32C kill -3%.
Screening CC1=C(C(=O)OC2CCCCCC2)C(c2ccc(Cl)cc2)CC(=O)N1 (centres undefined) returned IkB signaling inconclusive, Imprint erasure -9%[10.9 µM], p53ts 39C tox inconclusive and p53ts 32C kill 2%.
`CC(=O)Nc1ccc(NC(=O)CCc2c(C)nc3c(c(C)nn3-c3ccccc3)c2C)cc1` gave IkB signaling 1%, Imprint erasure -6%[10.9 µM], p53ts 39C tox -11% and p53ts 32C kill -3%.
Screening COc1ccc2nc(-c3cccc(N)c3)[nH]c2c1 returned p53ts 39C tox 16µM* and p53ts 32C kill 7.9µM*.
`CCOC(=O)C1=C(CN2CCC(C)CC2)NC(=O)NC1c1ccc(F)cc1` (centres undefined) gave p53ts 32C kill 2%.
Cc1nn(C)c2c1c(-c1ccccc1)cc(=O)n2Cc1ccccc1Cl was read as IkB signaling 0%, Imprint erasure -3%[10.9 µM], p53ts 39C tox -4% and p53ts 32C kill -4%.
Screening Cc1ccc(S(=O)(=O)Nc2cccc(-c3ccc(N4CCCC4)nn3)c2)c(C)c1 returned IkB signaling 0%, Imprint erasure -8%[10.9 µM], p53ts 39C tox -5% and p53ts 32C kill 7%.
CC1(C)CC(=O)c2cc(-c3nc(-c4ccc(Cl)cc4)cs3)c(=O)n(-c3ccc(F)cc3)c2C1 was read as IkB signaling inconclusive, Imprint erasure 10%[10.9 µM], p53ts 39C tox 10% and p53ts 32C kill 4%.
For CN(C)CCCN1c2ccccc2CCc2ccc(Cl)cc21 the results were CRE Fsk mod inconclusive, IkB signaling inconclusive, Imprint erasure -11%, p53ts 39C tox 20µM*! and p53ts 32C kill -12%.
For O=C(NCCN1CCOCC1)c1cc2ccccc2o1 the results were CRE Fsk mod 3%, IkB signaling -3%, p53ts 39C tox -2% and p53ts 32C kill -2%.
For Cc1cnc(NC(=O)CSc2nnc(-c3ccccc3)o2)s1 the results were CRE Fsk mod -20%, IkB signaling inconclusive, Imprint erasure -59%, p53ts 39C tox 10µM* and p53ts 32C kill inconclusive.
`Cn1nnnc1Sc1ncnc2scc(-c3ccccc3)c12` gave CRE Fsk mod 0.5µM*, IkB signaling inconclusive, Imprint erasure -16%, p53ts 39C tox inconclusive and p53ts 32C kill -98%.
`Cc1ccc(C(C)C)c(OCC(=O)N2CCC(c3nc4ccccc4o3)CC2)c1` gave IkB signaling inconclusive, Imprint erasure 5%[10.9 µM], p53ts 39C tox inconclusive and p53ts 32C kill inconclusive.
`COc1cc(OC)cc(C(=O)NCc2ccc3c(c2)CCN3C(=O)c2ccccc2)c1` gave IkB signaling 0%, Imprint erasure -28%[10.9 µM], p53ts 39C tox -27% and p53ts 32C kill 7%.
For CNCCC=C1c2ccccc2CCc2ccccc21 the results were CRE Fsk mod inconclusive, IkB signaling 0%[11.4 µM], Imprint erasure -36%, p53ts 39C tox 20µM*! and p53ts 32C kill 20µM*!.
Screening Cc1ccc2c(c1)C(=O)C(=O)N2Cc1ccc(OC(C)C)cc1 returned IkB signaling 5%, Imprint erasure -26%[10.9 µM], p53ts 39C tox 16µM* and p53ts 32C kill inconclusive.
`C/C(=C\COc1cc(=O)[nH]c2ccccc12)CC[C@@H](O)C(C)(C)O` gave CRE Fsk mod -11% and IkB signaling 1%[11.4 µM].
Screening CCC(C)NC(=O)Cn1ncc2c(C)n(Cc3ccc(F)cc3)c(C)c2c1=O (centres undefined) returned IkB signaling inconclusive, Imprint erasure -3%[10.9 µM], p53ts 39C tox -22% and p53ts 32C kill 4%.
`CCCCOc1ccc(C(=O)Nc2ccc3c(c2)CCCN3C(=O)c2cccs2)cc1` gave IkB signaling inconclusive, Imprint erasure -20%[10.9 µM], p53ts 39C tox -14% and p53ts 32C kill -8%.
